Bioassay records (PubChem)
RPL19A TOR yeast = yeast TOR pathway RPL19A-GFP modulation; S. cerevisiae RPL19A-GFP strain, flow cytometry, 3 h; hits give low values; percent response vs DMSO, % at 10 µM; 0.3% of 330,000 active; AID 2025;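 active = percent response vs DMSO below 50%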;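 also: median channel GFP fluorescence of the barcoded RPL19A-GFP strain; lower means less RPL19A-GFP as with rapamycin TOR inhibition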
CIT2 TOR yeast = yeast TOR pathway CIT2-GFP modulation; S. cerevisiae CIT2-GFP strain, flow cytometry, 3 h; 100 means same as DMSO wells; 0.065% of 320,000 active; AID 2029; GFP response vs DMSO, % at 10 µM;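 active = GFP response relative to DMSO above a set limit, near the screen mean plus 3 SD, cut at about 150% in these data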;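 also: ratio of well median GFP fluorescence to mean of DMSO wells on the plate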
VLA-4 inh = inhibition in a human VLA-4 binding assay. P13612. VLA-4 expressing cells, ligand binding flow cytometry. inhibition, % (about 7 µM as worked out from the volumes in the protocol). 0.2% of 330,000 active. AID 2557; in the data active = inhibition above about 50%
Target sequence (P13612 whole entry, looked up): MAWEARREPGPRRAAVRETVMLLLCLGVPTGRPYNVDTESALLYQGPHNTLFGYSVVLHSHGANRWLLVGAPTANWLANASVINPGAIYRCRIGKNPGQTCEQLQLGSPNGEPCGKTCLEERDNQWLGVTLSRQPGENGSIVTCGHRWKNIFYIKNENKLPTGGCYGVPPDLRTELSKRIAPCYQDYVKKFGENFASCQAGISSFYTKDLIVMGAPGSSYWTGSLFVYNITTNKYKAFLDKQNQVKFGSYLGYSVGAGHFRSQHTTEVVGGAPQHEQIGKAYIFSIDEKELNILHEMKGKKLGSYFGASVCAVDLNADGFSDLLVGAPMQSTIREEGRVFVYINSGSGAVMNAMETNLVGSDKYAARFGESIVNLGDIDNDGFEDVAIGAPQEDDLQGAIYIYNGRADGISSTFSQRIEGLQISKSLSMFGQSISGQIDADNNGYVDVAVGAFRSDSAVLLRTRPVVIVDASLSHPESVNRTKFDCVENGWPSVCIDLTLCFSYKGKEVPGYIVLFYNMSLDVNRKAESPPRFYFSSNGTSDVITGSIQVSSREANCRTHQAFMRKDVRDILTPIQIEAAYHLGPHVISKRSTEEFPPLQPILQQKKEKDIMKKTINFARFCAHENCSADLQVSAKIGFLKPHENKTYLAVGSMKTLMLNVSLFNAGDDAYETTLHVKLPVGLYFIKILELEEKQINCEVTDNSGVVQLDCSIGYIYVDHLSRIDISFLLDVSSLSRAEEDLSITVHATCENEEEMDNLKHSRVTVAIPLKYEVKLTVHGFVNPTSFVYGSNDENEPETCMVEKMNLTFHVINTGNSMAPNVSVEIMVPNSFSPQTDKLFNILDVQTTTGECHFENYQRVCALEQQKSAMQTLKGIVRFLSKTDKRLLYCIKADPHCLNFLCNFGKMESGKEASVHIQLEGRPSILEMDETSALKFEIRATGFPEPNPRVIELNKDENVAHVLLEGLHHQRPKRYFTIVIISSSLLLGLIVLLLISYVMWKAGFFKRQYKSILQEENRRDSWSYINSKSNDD
LAP4-GFP MLPCN = yeast TOR pathway LAP4-GFP modulation | S. cerevisiae LAP4-GFP multiplex, flow cytometry GFP, 3 h; median GFP as percent of DMSO wells | GFP response vs DMSO, % at 10 µM | 0.34% of 320,000 active | AID 2023;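 active = GFP response vs DMSO above a set limit, about the screen mean plus 3 SD, cut at about 150% in these data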
AGP1-GFP MLPCN = modulators of TOR pathway AGP1-GFP in S. cerevisiae | S. cerevisiae AGP1-GFP multiplex flow cytometry, 3 h; GFP as percent of DMSO wells | GFP response vs DMSO, % at 10 µM | 0.02% of 320,000 active | AID 2066;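 active = GFP response relative to DMSO above a set limit, near screen average plus 3 SD, cut at about 150% in these data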;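 also: median GFP channel fluorescence of the gated AGP1 strain per well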
MEP2 TOR yeast = modulators of TOR pathway MEP2-GFP in S. cerevisiae | 0.51% of 330,000 active | GFP response vs DMSO, % at 10 µM | AID 2016 | S. cerevisiae MEP2-GFP strain, flow cytometry GFP, 3 h; 100% = DMSO control level;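 active = GFP response versus DMSO above a set limit, roughly screen mean plus 3 SD, cut at about 180% in these data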;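 also: median GFP fluorescence of the barcode-gated MEP2-GFP cells per well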
LAP4-GFP pick2 = reconfirmed LAP4-GFP TOR pathway modulator in yeast; shares compounds with LAP4-GFP MLPCN; S. cerevisiae LAP4-GFP strain, flow cytometry GFP, 3 h; GFP response vs DMSO, % at 10 µM; 20% of 590 active; AID 2621;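 active = GFP signal as percent of the solvent control above about 150%, meaning raised reporter expression, limit read from the data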
MEP2-GFP pick2 = second confirmation of modulators of TOR reporter MEP2-GFP in yeast | shares compounds with LAP4-GFP MLPCN | S. cerevisiae MEP2-GFP strain, flow cytometry GFP, 3 h | GFP response vs DMSO, % at 10 µM | 10% of 590 active;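 active = GFP signal above 150% of the solvent control wells, that is a rise of more than half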;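 also: median channel GFP fluorescence of all gated yeast cells per well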
RPL19A GFP CP2 = reconfirmed modulator of RPL19A-GFP TOR reporter in yeast | GFP response vs DMSO, % at 10 µM | AID 2623 | shares compounds with LAP4-GFP MLPCN | 3% of 590 active | S. cerevisiae RPL19A-GFP strain, flow cytometry GFP, 3 h; hits give low values; 100% means same as DMSO wells;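 active = under 65% GFP response relative to DMSO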;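 also: median GFP channel fluorescence per well over the all cells gate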
CIT2-GFP pick2 = second confirmation of modulators of TOR reporter CIT2-GFP in yeast; 8% of 590 active; S. cerevisiae CIT2-GFP strain, flow cytometry GFP, 3 h; DMSO control wells read 100%; GFP response vs DMSO, % at 10 µM; shares compounds with LAP4-GFP MLPCN;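 active = GFP response vs DMSO above about 150%, limit read from the data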;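 also: median green fluorescence per well over all gated yeast cells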
AGP1-GFP pick2 = yeast AGP1-GFP TOR reporter modulation, second cherry pick | shares compounds with LAP4-GFP MLPCN | S. cerevisiae AGP1-GFP strain, flow cytometry GFP, 3 h | percent response vs DMSO, % at 10 µM | 590 tested, under 10 active;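 active = over 150 percent of DMSO response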;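 also: median GFP channel fluorescence over all cells without mother daughter split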
Yeast autofluor = counter-screen for compound autofluorescence in yeast s288c cells; shares compounds with LAP4-GFP MLPCN; S. cerevisiae s288c, 520 nm autofluorescence, flow cytometry, 3 h; hits give high values; zero means same as solvent-only cells; fluorescence change (kMESF span) at 33 µM; 610 tested, under 10 active; AID 2757;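 active = fluorescence span over the dose series, or activity score, above about 33, limit read from the data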
Numbers stand for hits; - = inactive; . = not tested or not shown; [ ] = another dose, or the depositor's remark. Rows were chosen to be rich in hits. Some 1.1% of all compounds tested hit in one or more screens of this group.

SMILES	RPL19A TOR yeast	CIT2 TOR yeast	VLA-4 inh	LAP4-GFP MLPCN	AGP1-GFP MLPCN	MEP2 TOR yeast	LAP4-GFP pick2	MEP2-GFP pick2	RPL19A GFP CP2	CIT2-GFP pick2	AGP1-GFP pick2	Yeast autofluor
CSCCC(NC(=O)c1ccc([N+](=O)[O-])cc1Cl)C(=O)OC1CCCCC1=O (stereo not drawn)	-	-	-	-	-	-	.	.	.	.	.	.
Cc1cccnc1NC(=O)CCNC(=O)c1ccccc1Cl	-	-	-	-	-	-	.	.	.	.	.	.
Cc1ccc(C(=O)C2CCN(C(=S)NCCCOC(C)C)CC2)cc1	-	-	-	-	-	-	.	.	.	.	.	.
CCCCN1C[C@H](Cc2ccccc2)[C@@H](CC(=O)NCc2ccc(OC)cc2)C1=O	-	-	-	159	-	-	-	-	-	-	-	.
CC(=O)c1ccc(NC(=O)CN2C(=O)COc3ccc(S(=O)(=O)N4CCCC4)cc32)cc1	-	-	-	-	-	-	.	.	.	.	.	.
COc1ccc(S(=O)(=O)N2CCc3ccccc32)cc1C(=O)NC1(C)CCS(=O)(=O)C1 (stereo not drawn)	-	165	-	158	-	-	-	-	-	-	-	.
CN(c1ccccc1)S(=O)(=O)c1cccc(NC(=O)CSc2nccc(=O)[nH]2)c1	-	-	-	-	-	-	.	.	.	.	.	.
CCOc1ccc(NC(=O)COC(=O)Cc2ccsc2)cc1	-	-	-	-	-	-	.	.	.	.	.	.
C=CCOc1ccc(/C=C/C(=O)OCC(=O)N2CCC(c3ccccc3)=N2)cc1	-	171.2	-	169.7	-	-	-	-	-	-	-	.
Cc1ccc(C)c(NC(=O)CN2C(=O)COc3ccc(S(=O)(=O)N4CCCC4)cc32)c1	-	-	-	-	-	-	.	.	.	.	.	.
Cn1ccnc1CN1CCCCC1C(=O)Nc1ccc(Oc2cccnc2)cc1 (stereo not drawn)	-	-	-	-	-	-	.	.	.	.	.	.
CCCCC(=O)NC(=S)NNC(=O)CCc1ccccc1	-	-	-	150	-	-	-	-	-	-	-	-
COc1ccc(N2CCN(C(CNC(=O)C(=O)NC3CCCC3)c3ccco3)CC2)cc1 (stereo not drawn)	-	-	-	-	-	-	.	.	.	.	.	.
O=C(Nc1nnc(-c2ccc(F)cc2)o1)c1cc(Cl)sc1Cl	-	-	-	164	-	-	167	-	-	-	-	-
CC(=O)Oc1ccc(/C(C)=N/N2CCN(Cc3ccc(C)cc3)CC2)cc1	-	-	-	-	-	-	.	.	.	.	.	.
COc1ccc(-c2sc3cc4c(cc3c2-c2ccc3c(c2)OCCO3)OCO4)cc1	-	-	-	-	-	-	.	.	.	.	.	.
Cc1cccc(NC(=O)c2nc[nH]c2C(=O)NCC(=O)OC(C)(C)C)c1	-	-	-	168.4	-	-	-	-	-	-	-	.
CCOC(=O)C(C(=O)OCC)C(C(=O)OCC)N1CCOCC1 (stereo not drawn)	-	-	-	180	-	-	.	.	.	.	.	-
CC(=O)Oc1ccc(N2C(=O)C3C4C=CC(CO)(O4)C3C2=O)cc1 (stereo not drawn)	.	-	-	-	-	-	.	.	.	.	.	-
COCCCNC(=O)c1cc2c(=O)n3cccc(C)c3nc2n(C(C)C)c1=N	-	-	-	-	-	-	-	-	-	-	-	.
O=C(/C=C/c1cccc([N+](=O)[O-])c1)c1ccc([N+](=O)[O-])o1	-	-	-	242.6	-	-	181.7	-	-	-	-	-
CCc1ccccc1N(C(=O)c1snc(C(N)=O)c1N)C(C(=O)NCC1CCCO1)c1c[nH]c2ccccc12 (stereo not drawn)	-	-	-	-	-	-	.	.	.	.	.	.
CCOC(=O)CCCCCC(=O)Nc1ccc2c(c1)CC(=O)N([C@@H](C)CO)C[C@H](C)[C@@H](CN(C)C(=O)Nc1ccc3c(c1)OCO3)O2	-	-	-	-	-	-	.	.	.	.	.	.
COc1ccc(OC)c(S(=O)(=O)N2CCC(C(=O)NC3CCCCCC3)CC2)c1	-	-	-	-	-	-	.	.	.	.	.	.
O=C1CCN(S(=O)(=O)c2ccccc2)CCN1CCOCc1ccc(F)cc1	-	-	-	179	-	190	-	-	-	-	-	-
SMILES	RPL19A TOR yeast	CIT2 TOR yeast	VLA-4 inh	LAP4-GFP MLPCN	AGP1-GFP MLPCN	MEP2 TOR yeast	LAP4-GFP pick2	MEP2-GFP pick2	RPL19A GFP CP2	CIT2-GFP pick2	AGP1-GFP pick2	Yeast autofluor
O=C(NC(=S)NNC(=O)[C@H]1C[C@@H]1c1ccccc1)c1cccc(F)c1	-	-	-	153	-	-	.	.	.	.	.	-
Oc1ccc(-c2c(-c3ccsc3)sc3ccccc23)cc1	-	-	-	153.4	-	-	-	-	-	-	-	.
CC1CCN(c2ccc(NC(=O)Cn3c(=O)oc4ccccc43)cc2)CC1	-	-	-	-	-	-	.	.	.	.	.	.
Cc1cccc(/C=C/C(=O)c2ccc([N+](=O)[O-])o2)c1	-	-	-	175.5	-	-	247.5	150.2	-	157.1	-	-
COc1cccc(OC)c1OCCCCCc1c(C)n[nH]c1C	-	-	-	-	-	-	.	.	.	.	.	.
COc1cccc(NC(=O)CN(C)C(=O)c2ccc3c(c2)S(=O)(=O)N=C2CCCCCN23)c1	-	-	-	-	-	-	.	.	.	.	.	.
CC1=C(C(=O)N2CCCC(N3CCN(c4cccc(Cl)c4)CC3)C2)OCCO1 (stereo not drawn)	-	-	-	-	-	-	.	.	.	.	.	.
NS(=O)(=O)c1ccc(CCNC(=O)C(=O)c2cn(CC(=O)N3CCOCC3)c3ccccc23)cc1	-	171	-	-	-	-	-	-	-	-	-	.
CCOc1cc(N2CCOCC2)c(OCC)cc1NC(=O)c1ccc(-n2ccnc2)c([N+](=O)[O-])c1	-	-	-	-	-	-	.	.	.	.	.	.
COc1cc2cc(CCOC(=O)c3ccc(C#N)cc3)oc(=O)c2cc1OC	-	-	-	-	-	-	.	.	.	.	.	.
Cc1cccc(C(=O)NNC(=S)NC(=O)c2ccccc2)c1	-	-	-	155	-	-	.	.	.	.	.	-
